Common to all, as to settings: modulator concentration 10 µM
Experiment [1] has as its system RAW-Dual (murine macrophage reporter line). Put plainly: NF-kB reporter (SEAP) activity fold change vs agonist alone; higher = enhanced NF-kB activity. In outline:
(§1)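 Compound reached 10 μM final in each well by pin transfer, onto RAW-Dual murine macrophage reporter cells seeded at 50 000 per well in 384-well plates. After 1 hour at 37 °C, the cells were stimulated overnight with a PRR agonist. SEAP in the supernatant was read with QUANTI-Blue at 620 nm absorbance for NF-κB, and Lucia luciferase was read with QUANTI-Luc luminescence for IRF. Each signal was turned into fold change against the mean agonist-only control on the same plate, and two replicate plates were averaged with propagated errors.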

Experiment [2] shares this test system. Put plainly: IRF reporter (Lucia luciferase) activity fold change vs agonist alone; higher = enhanced IRF activity. In outline:
as §1

The test system is the same in experiment [3]. Nature of the experiment: viability score (confluency relative to resting cells, overnight) (fraction); higher = more viable, active = viable (0.7 or more). In outline:
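Two confluency masks, generated with IncuCyte software over all imaged wells, were applied to IncuCyte images of RAW-Dual macrophages. The cells, in 384-well plates, had been exposed overnight to 10 μM final compound. The viability score is confluency as a fraction of resting cells, and a compound met the cutoff only with both masks above 70% of resting cells.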

Where [4] appears, read: agonist: CpG ODN 1826 0.5 ug/mL.

± gives the standard deviation.

`Nc1nc(=O)n([C@@H]2CS[C@H](CO)O2)cc1F`: the figures for the NF-kB reporter in experiment [1] (setting [4]), in experiment [1] (agonist: LPS 0.1 ug/mL) and in experiment [1] (agonist: MPLA […]) were 1.59 ± 0.24, 1.3 ± 0.46 and 1.21 ± 0.073, respectively. The IRF reporter in experiment [2] (agonist: 3'3'-cGAMP 10 ug/mL) came out at 0.62 ± 0.15; in experiment [2] (agonist: LPS 0.1 ug/mL) it was 0.98 ± 0.22; in experiment [2] (agonist: MPLA […]), 0.836 ± 0.21. For the same compound, the viability score in experiment [3] is 1 (active).
Turning to `CCOC(=O)C1=C(C)NC(C)=C(C(=O)OCC)C1c1cccs1`, the NF-kB reporter amounted to 0.836 ± 0.23 in experiment [1] (setting [4]), 0.998 ± 0.089 in experiment [1] (agonist: LPS 0.1 ug/mL) and 0.965 ± 0.12 in experiment [1] (agonist: MPLA […]). For the same compound, the IRF reporter in experiment [2] (agonist: 3'3'-cGAMP 10 ug/mL) was 0.929 ± 0.071; in experiment [2] (agonist: LPS 0.1 ug/mL), 1.09 ± 0.3; in experiment [2] (agonist: MPLA […]), 1.08 ± 0.25. In addition, the viability score in experiment [3] was 0.978 (active).
As to `CCOC(=O)c1c(N)sc(C(=O)N2CCCC(C(N)=O)C2)c1C` (configuration not stated), the NF-kB reporter is 0.442 ± 0.15 in experiment [1] (setting [4]), 0.873 ± 0.095 in experiment [1] (agonist: LPS 0.1 ug/mL) and 0.356 ± 0.17 in experiment [1] (agonist: MPLA […]). Also, the IRF reporter in experiment [2] (agonist: 3'3'-cGAMP 10 ug/mL) worked out at 0.982 ± 0.039; in experiment [2] (agonist: LPS 0.1 ug/mL), 2.11 ± 0.89; in experiment [2] (agonist: MPLA […]), 1.79 ± 0.39. Also, the viability score in experiment [3] was 0.932 (active).
For the compound `COc1ccc(C(=O)Nc2sc3c(c2C(N)=O)CCCC3)cc1OC`, the NF-kB reporter in experiment [1] (setting [4]) was 0.866 ± 0.067; in experiment [1] (agonist: LPS 0.1 ug/mL) it was 1.01 ± 0.056; in experiment [1] (agonist: MPLA […]), 1.09 ± 0.029. The IRF reporter in experiment [2] (agonist: 3'3'-cGAMP 10 ug/mL) came to 0.694 ± 0.038; in experiment [2] (agonist: LPS 0.1 ug/mL), 0.942 ± 0.12; in experiment [2] (agonist: MPLA […]) it was 1.08 ± 0.14. For the same compound, the viability score in experiment [3] was 0.998 (active).
For the compound `CN1CCN(C2=NC(=O)C(=Cc3ccc(Cl)cc3Cl)S2)CC1`, the figures for the NF-kB reporter in experiment [1] (setting [4]), in experiment [1] (agonist: LPS 0.1 ug/mL) and in experiment [1] (agonist: MPLA […]) were 0.833 ± 0.076, 0.86 ± 0.068 and 1.15 ± 0.099, respectively. For the same compound, the IRF reporter was found to be 0.956 ± 0.051 in experiment [2] (agonist: 3'3'-cGAMP 10 ug/mL), 1.42 ± 0.099 in experiment [2] (agonist: LPS 0.1 ug/mL) and 1.59 ± 0.18 in experiment [2] (agonist: MPLA […]). For the same compound, the viability score in experiment [3] is 0.999 (active).
In the case of `CC(=O)O.CCN(CC)CC#CC1(O)CCCCC1`, the NF-kB reporter in experiment [1] (setting [4]) was 0.854 ± 0.083; in experiment [1] (agonist: LPS 0.1 ug/mL), 0.981 ± 0.058; in experiment [1] (agonist: MPLA […]), 0.914 ± 0.059. For the same compound, the IRF reporter in experiment [2] (agonist: 3'3'-cGAMP 10 ug/mL) worked out at 0.902 ± 0.078; in experiment [2] (agonist: LPS 0.1 ug/mL), 1.21 ± 0.14; in experiment [2] (agonist: MPLA […]) it was 1.06 ± 0.07. Also, the viability score in experiment [3] is 1.01 (active).
Turning to `O=C(CCCCCN1C(=O)c2cccc3cccc(c23)C1=O)NCCO`, the NF-kB reporter was 0.954 ± 0.082 in experiment [1] (setting [4]), 1.01 ± 0.082 in experiment [1] (agonist: LPS 0.1 ug/mL) and 0.872 ± 0.074 in experiment [1] (agonist: MPLA […]). The IRF reporter in experiment [2] (agonist: 3'3'-cGAMP 10 ug/mL) worked out at 0.886 ± 0.036; in experiment [2] (agonist: LPS 0.1 ug/mL) it was 1.29 ± 0.086; in experiment [2] (agonist: MPLA […]), 1.19 ± 0.14. Moreover, the viability score in experiment [3] was 1 (active).
With `OC(C(=NN=C(c1ccccc1)C(O)c1ccccc1)c1ccccc1)c1ccccc1` (configuration not stated), the NF-kB reporter in experiment [1] (setting [4]) came out at 0.662 ± 0.072; in experiment [1] (agonist: LPS 0.1 ug/mL) it was 1.14 ± 0.072; in experiment [1] (agonist: MPLA […]), 1.03 ± 0.063. Besides, the IRF reporter is 1.14 ± 0.038 in experiment [2] (agonist: 3'3'-cGAMP 10 ug/mL), 1.48 ± 0.11 in experiment [2] (agonist: LPS 0.1 ug/mL) and 1.45 ± 0.19 in experiment [2] (agonist: MPLA […]). In addition, in experiment [3], the viability score was 0.974 (active).
With `OCCCNCC(O)Cn1c2ccc(Br)cc2c2cc(Br)ccc21` (configuration not stated), the figures for the NF-kB reporter in experiment [1] (setting [4]), in experiment [1] (agonist: LPS 0.1 ug/mL) and in experiment [1] (agonist: MPLA […]) were 0.661 ± 0.043, 0.653 ± 0.057 and 1.75 ± 0.049, respectively. Besides, the IRF reporter in experiment [2] (agonist: 3'3'-cGAMP 10 ug/mL) is 0.626 ± 0.046; in experiment [2] (agonist: LPS 0.1 ug/mL), 1.19 ± 0.073; in experiment [2] (agonist: MPLA […]), 1.91 ± 0.18. Besides, in experiment [3], the viability score is 0.108 (inactive).
As to `CC(O)c1cn(-c2cccc(C(F)(F)F)c2)nn1` (configuration not stated), the values for the NF-kB reporter in experiment [1] (setting [4]), in experiment [1] (agonist: LPS 0.1 ug/mL) and in experiment [1] (agonist: MPLA […]) were 1.05 ± 0.35, 1.16 ± 0.072 and 1.04 ± 0.078, respectively. The IRF reporter worked out at 0.861 ± 0.038 in experiment [2] (agonist: 3'3'-cGAMP 10 ug/mL), 1.15 ± 0.12 in experiment [2] (agonist: LPS 0.1 ug/mL) and 1.23 ± 0.17 in experiment [2] (agonist: MPLA […]). Besides, the viability score in experiment [3] is 1 (active).
`CN1CCC(=C2c3ccccc3CCn3c(C=O)cnc32)CC1`: the NF-kB reporter in experiment [1] (setting [4]) came out at 0.766 ± 0.11; in experiment [1] (agonist: LPS 0.1 ug/mL), 1.24 ± 0.12; in experiment [1] (agonist: MPLA […]), 0.971 ± 0.1. Besides, the IRF reporter in experiment [2] (agonist: 3'3'-cGAMP 10 ug/mL) was 0.875 ± 0.04; in experiment [2] (agonist: LPS 0.1 ug/mL), 1.1 ± 0.14; in experiment [2] (agonist: MPLA […]), 0.943 ± 0.29. Further, the viability score in experiment [3] was 1 (active).
With `CN(C)CCOC(=O)COc1ccc(Cl)cc1.Cl`, the NF-kB reporter in experiment [1] (setting [4]) amounted to 1.11 ± 0.084; in experiment [1] (agonist: LPS 0.1 ug/mL) it was 1.09 ± 0.088; in experiment [1] (agonist: MPLA […]), 1.01 ± 0.038. Also, the IRF reporter in experiment [2] (agonist: 3'3'-cGAMP 10 ug/mL) worked out at 0.882 ± 0.076; in experiment [2] (agonist: LPS 0.1 ug/mL), 0.963 ± 0.043; in experiment [2] (agonist: MPLA […]), 0.964 ± 0.08. Besides, in experiment [3], the viability score is 0.999 (active).
As to `Cl.Cl.Clc1ccc(Nc2nnc(Cc3ccncc3)c3ccccc23)cc1`, the NF-kB reporter in experiment [1] (setting [4]) was 1.04 ± 0.15; in experiment [1] (agonist: LPS 0.1 ug/mL), 1 ± 0.24; in experiment [1] (agonist: MPLA […]), 1.14 ± 0.31. Moreover, the IRF reporter in experiment [2] (agonist: 3'3'-cGAMP 10 ug/mL) is 0.628 ± 0.021; in experiment [2] (agonist: LPS 0.1 ug/mL), 1.12 ± 0.2; in experiment [2] (agonist: MPLA […]) it was 0.926 ± 0.14. For the same compound, in experiment [3], the viability score is 0.979 (active).
As to `O=C(O)C(=O)O.c1ccc(SCCc2ccncc2)cc1`, the NF-kB reporter in experiment [1] (setting [4]) worked out at 1.06 ± 0.12; in experiment [1] (agonist: LPS 0.1 ug/mL), 1.04 ± 0.076; in experiment [1] (agonist: MPLA […]), 1 ± 0.056. Further, the results for the IRF reporter in experiment [2] (agonist: 3'3'-cGAMP 10 ug/mL), in experiment [2] (agonist: LPS 0.1 ug/mL) and in experiment [2] (agonist: MPLA […]) were 1.05 ± 0.24, 1.07 ± 0.09 and 1.19 ± 0.17, respectively. In addition, the viability score in experiment [3] was 1 (active).
In the case of `Clc1ccc(C=NNc2cc(N3CCCC3)nc(N3CCCC3)n2)c(Cl)c1`, the NF-kB reporter in experiment [1] (setting [4]) was found to be 0.988 ± 0.076; in experiment [1] (agonist: LPS 0.1 ug/mL) it was 0.983 ± 0.081; in experiment [1] (agonist: MPLA […]), 0.987 ± 0.1. Besides, the IRF reporter in experiment [2] (agonist: 3'3'-cGAMP 10 ug/mL) was 0.99 ± 0.062; in experiment [2] (agonist: LPS 0.1 ug/mL), 1.21 ± 0.15; in experiment [2] (agonist: MPLA […]), 1.31 ± 0.25. In experiment [3], the viability score was 1.04 (active).
For `CCN(Cc1ccncc1)C(=O)C(CO)c1ccccc1` (configuration not stated), the NF-kB reporter in experiment [1] (setting [4]) came to 0.998 ± 0.087; in experiment [1] (agonist: LPS 0.1 ug/mL), 0.997 ± 0.11; in experiment [1] (agonist: MPLA […]) it was 1.04 ± 0.071. In addition, the IRF reporter was determined as 0.972 ± 0.076 in experiment [2] (agonist: 3'3'-cGAMP 10 ug/mL), 0.954 ± 0.058 in experiment [2] (agonist: LPS 0.1 ug/mL) and 0.932 ± 0.08 in experiment [2] (agonist: MPLA […]). The viability score in experiment [3] was 1 (active).

(Values after the supplement of paper PMC10646978.)
